# Inconclusive results are not listed. Active and inactive are the calls of the source. Calls follow the shape of the dose curve; as a rule, active = well fitted cell-killing curve with a large enough effect; inconclusive = small, poorly fitted or top-dose-only effect, or effect the other way; inactive = no such curve, though single readings can be large or run the other way.
# Experiment: Quantitative High-Throughput drug screen in 47 multiple myeloma cell lines against the NCATS MIPE library collection: KMS34_JCRB cell viability assay (AID 1918985); also: nearly all actives have a fitted effect of over 40% in size
# Settings: KMS34 myeloma viability, CellTiter-Glo ATP luminescence, 48 h; series mostly up to 45.8 µM
# Text: PI: Beverly A. Mock Ph.D.
# Laboratory of Cancer Biology and Genetics,
# Center for Cancer Research, National Cancer Institute,
# National Institute of Health, Bethesda, Maryland
# Drug resistance and disease progression are common in multiple myeloma (MM) patients, underscoring the need for new therapeutic combinations. […] We hypothesized that effective combinations would reduce MYC expression and enhance p16 activity. […] These preclinical data identify potentially useful drug combinations for evaluation in drug-resistant MM and reveal potential mechanisms of combined drug sensitivity.
# Described herein is the primary MIPE qHTS used to cherrypick compounds. Validated compounds were then further tested for potential synergistic activiy.
# [1] Peat TJ, Gaikwad SM, Dubois W, Gyabaah-Kessie N, Zhang S, Gorjifard S, Phyo Z, Andres M, Hughitt VK, Simpson RM, Miller MA, Girvin AT, Taylor A, Williams D, D'Antonio N, Zhang Y, Rajagopalan A, Flietner E, Wilson K, Zhang X, Shinn P, Klumpp-Thomas C, McKnight C, Itkin Z, Chen L, Kazandijian D, Zhang J, Michalowski AM, Simmons JK, Keats J, Thomas CJ, Mock BA. Drug combinations identified by high-throughput screening promote cell cycle transition and upregulate Smad pathways in myeloma. Cancer Lett. 2023 Aug 1;568:216284. doi: 10.1016/j.canlet.2023.216284. Epub 2023 Jun 24. PMID: 37356470; PMCID: PMC10408729.
# SEQUENCE No. (e.g., 1, 2, 3, etc.); […] (e.g., Cells, Incubation, Reagent, etc.); VALUE and DESCRIPTION.
# 1; Cells; 5 uL; white, solid bottom 1536-well Greiner assay plate.
# 2; Compounds; 23 nL; Kalypsis pin tool (Wako USA) equipped with a 1536-well pin head to transfer to the assay plates.
# 3; Incubation; 48 hours; 37C incubation.
# 4; Reagent;5uL; CellTiter Glo (Promega).
# 5; Detector; 425V; Luminescence; Viewlux PerkinElmer.
# NOTES (numbers refer to Sequence numbers above)
# 1. The cell-based screening methods employed in this study were like those previously published. Briefly, the corresponding myeloma cell lines were screened in 1,536-well plates with 500 cells, 5-uL per well for inhibition of cell viability (assessed by measuring ATP levels with CellTiterGlo).
# 2. NCATS MIPE 4.0 library of approved and investigational drugs were added using the Kalypsis pin tool. Wells treated with DMSO only for 100% viability and media only for 0% viability were used as controls.
# 3. The assay plates were covered and incubated for 48 hours in a 37C, 5% CO2 incubator with controlled humidity.
# 4. After 48 hours, CellTilter-GloTM luminescent substrate mix (Promega) reagent was added to the assay plate and plates we incubated for 5 min at room temperature.
# 5. Signal was measured as median relative luminescence units on a ViewLux (PerkinElmer) multiplate reader.
# [1] Heske CM, Davis MI, Baumgart JT, Wilson K, Gormally MV, Chen L, Zhang X, Ceribelli M, Duveau DY, Guha R, Ferrer M, Arnaldez FI, Ji J, Tran HL, Zhang Y, Mendoza A, Helman LJ, Thomas CJ. Matrix Screen Identifies Synergistic Combination of PARP Inhibitors and Nicotinamide Phosphoribosyltransferase (NAMPT) Inhibitors in Ewing Sarcoma. Clin Cancer Res. 2017 Dec 1;23(23):7301-7311. doi: 10.1158/1078-0432.CCR-17-1121. Epub 2017 Sep 12. PMID: 28899971; PMCID: PMC6636827.
# Potency is read from the fitted curve at half-maximal effect.
row,Compound,Potency
1,COc1cc2c(cc1Cc1cccc(Cl)c1F)c(=O)c(C(=O)O)cn2[C@H](CO)C(C)C,20.9 µM (active)
2,Oc1ccc(C=Cc2cc(O)cc(O)c2)cc1,5.26 µM (active)
3,COc1ccc2cc1Oc1ccc(cc1)C[C@H]1c3cc(c(OC)cc3CCN1C)Oc1c(OC)c(OC)cc3c1[C@H](C2)N(C)CC3,14.8 µM (active)
4,C[C@@H]1O[C@@H](O[C@H]2CC[C@@]3(C)[C@H](CC[C@@H]4[C@H]3C[C@@H](O)[C@]3(C)[C@@H](C5=CC(=O)OC5)CC[C@]43O)C2)C[C@H](O)[C@@H]1O[C@H]1C[C@H](O)[C@H](O[C@H]2C[C@H](O)[C@@H](O)[C@@H](C)O2)[C@H](C)O1 (stereo in doubt),0.34 µM (active)
5,CN(C)CCOc1cc(-c2cn[nH]c2)ccc1NC(=O)C1COc2ccccc2O1 (stereo not given),9.35 µM (active)
6,N#CC(c1ccnc(NCCc2cccnc2)n1)c1nc2ccccc2s1 (stereo not given),14.8 µM (active)
7,CCC[C@H](Nc1nc(-c2ccc(NC(=O)NCC)c(OC)c2)ncc1C)c1cccnc1,0.0059 µM (active)
8,COC(=O)Nc1ccc(-c2nc(N3CCOCC3)c3cnn(C4CCN(C(=O)OC)CC4)c3n2)cc1,1.05 µM (active)
9,O=C(CO)N1CCC(c2[nH]nc(-c3ccc(Cl)cc3)c2-c2ccncn2)CC1,inactive
10,CC(C)[C@H](O)C(=O)N[C@@H](C)C(=O)N[C@@H]1C(=O)N(C)CCc2ccccc21,inactive
11,CC(C)CN(C[C@@H](O)[C@H](Cc1ccccc1)NC(=O)O[C@H]1CO[C@H]2OCC[C@H]21)S(=O)(=O)c1ccc(N)cc1,inactive
12,O=C(O)CCC=CCC[C@@H]1[C@H](N2CCCCC2)[C@@H](O)C[C@@H]1OCc1ccc(-c2ccccc2)cc1,inactive
13,OC1CCC(Nc2ncc3nc(Nc4c(F)cc(F)cc4F)n([C@@H]4CCOC4)c3n2)CC1 (stereo not given in full),23.5 µM (active)
14,CN[C@@H](C)[C@H]1[C@H](O)C[C@@]2(C)[C@@H]3CC[C@H]4C(C)(C)[C@@H](NC)CC[C@@]45C[C@@]35CC[C@]12C,inactive
15,CC1=C(C(=O)Nc2cc3cn[nH]c3cc2F)C(c2ccc(C(F)(F)F)cc2)CC(=O)N1 (stereo not given),inactive
16,CCOC(=O)N1c2ccc(C(F)(F)F)cc2[C@@H](N(Cc2cc(C(F)(F)F)cc(C(F)(F)F)c2)C(=O)OC)C[C@H]1CC,5.26 µM (active)
17,CC(C)c1onc(-c2c(Cl)cccc2Cl)c1COc1ccc(C=Cc2cccc(C(=O)O)c2)c(Cl)c1,inactive
18,C[C@@H](NC(=O)c1ncnc(N)c1Cl)c1ncc(C(=O)Nc2cc(C(F)(F)F)c(Cl)cn2)s1,4.18 µM (active)
19,CON(C)C(=O)N1N=C(c2cc(F)ccc2F)S[C@]1(CCCN)c1ccccc1,inactive
20,O=C1C(c2c(O)[nH]c3ccccc23)=Nc2ccccc21,7.43 µM (active)

row,Compound,Potency
1,CC(=O)OCC(=O)[C@@]1(O)CC[C@H]2[C@@H]3CCC4=CC(=O)C=C[C@]4(C)[C@@H]3[C@@H](O)C[C@@]21C,0.209 µM (active)
2,Nc1ccc(-c2ccc3ncc4ccc(=O)n(-c5cccc(C(F)(F)F)c5)c4c3c2)cn1,0.0066 µM (active)
3,Cc1ccc(C(=O)N(CCCN)[C@@H](c2nc3cc(Cl)ccc3c(=O)n2Cc2ccccc2)C(C)C)cc1,inactive
4,COc1ccc2ccc(=O)oc2c1CC=C(C)C,13.2 µM (active)
5,CC[C@]1(O)C[C@H]2CN(CCC3=c4ccccc4=N[C]3[C@@](C(=O)OC)(c3cc4c(cc3OC)N(C)[C@H]3[C@@](O)(C(N)=O)[C@H](O)[C@]5(CC)C=CCN6CC[C@]43[C@@H]65)C2)C1,0.0053 µM (active)
6,CN(C)S(=O)(=O)c1ccc2c(c1)C(=Cc1cc3c([nH]1)CCCC3)C(=O)N2,5.9 µM (active)
7,O=c1[nH]nc(OCCCc2ccc(Cl)cc2)c(NCc2cccnc2)c1Br,20.9 µM (active)
8,c1cc(OCCN2CCCCC2)cc(-c2n[nH]c3ccc(-c4ncn[nH]4)cc23)c1,20.9 µM (active)
9,CCN(CCO)CCCOc1ccc2c(Nc3cc(CC(=O)Nc4cccc(F)c4)[nH]n3)ncnc2c1,inactive
10,CN1C(=O)C[C@H](C(=O)N[C@@H](Cc2cnc[nH]2)C(=O)N2CCC[C@@H]2C(N)=O)NC1=O,2.96 µM (active)
11,CC(C)CN(C[C@H](O)[C@H](Cc1ccccc1)NC(=O)O[C@H]1CCOC1)S(=O)(=O)c1ccc(N)cc1,inactive
12,CC(=O)Nc1cccc(-n2c(=O)n(C3CC3)c(=O)c3c(Nc4ccc(I)cc4F)n(C)c(=O)c(C)c32)c1,inactive
13,COc1cc([C@@H]2c3cc4c(cc3[C@@H](O[C@@H]3O[C@@H]5CO[C@@H](C)O[C@@H]5[C@H](O)[C@@H]3O)[C@H]3COC(=O)[C@H]23)OCO4)cc(OC)c1O,4.18 µM (active)
14,COc1ccc2c(c1)c(C1=C(c3c[nH]c4ccccc34)C(=O)NC1=O)cn2CCCN(C)C,14.8 µM (active)
15,CN(C)CCN(Cc1ccc(Cl)cc1)c1ccccn1,inactive
16,CN1CCc2c(n(Cc3ccc(C(=O)NO)cc3)c3ccccc23)C1,16.6 µM (active)
17,CC(C)=CCCC(C)=CCCC(C)=CCCC(C)=CCCC(C)=CCCC(C)=CCCC(C)=CCCC(C)=CCCC(C)=CCO,inactive
18,CC[C@H](C)C(=O)O[C@H]1C[C@H](O)C=C2C=C[C@H](C)[C@H](CC[C@@H](O)C[C@@H](O)CC(=O)O)[C@H]21,inactive
19,COc1ccc(-c2nc3ccc(C4=NNC(=O)CC4C)cc3[nH]2)cc1 (stereo not given),inactive
20,CN(C)CCOc1ccc(-c2nc(-c3ccc4c(c3)CCC4=NO)c(-c3ccncc3)[nH]2)cc1,13.2 µM (active)

# Reference: PubChem BioAssay (NCATS)
